Results as given in PubChem BioAssay AID2314 (National Center for Advancing Translational Sciences (NCATS), 2010).
The whole screen tested about 300,000 compounds, of which about 37,000 (12%) were called active. Rule as the data show it: active = max response mostly above about 13% (no sharp cut-off); inactive = mostly below about 14%. Only a selection was taken, and actives are over-represented in it overall.

Experiment: Cycloheximide Counterscreen for Small Molecule Inhibitors of Shiga Toxin; also: read at 38.3 µM for the half of the compounds with a filed dose; 0% is about no effect
Conditions: cell reporter, cycloheximide protein synthesis inhibition counterscreen; active compounds read high

Row | Compound | max response
1 | COc1cccc(N(CC(=O)N2CCc3ccccc3C2)S(C)(=O)=O)c1 | -1.63% (inactive)
2 | COc1ccc(CN(Cc2ccco2)S(=O)(=O)c2ccc(S(=O)(=O)N3CCCC3)cc2)cc1 | -2.84% (inactive)
3 | COc1ccccc1CNC(=O)C1CCN(S(=O)(=O)c2ccc3c(c2)CC(C)N3C(=O)C2CC2)CC1 (centres undefined) | 1.43% (inactive)
4 | C=CCNc1nc(N)c([N+](=O)[O-])c(NC2CCCCC2)n1 | -4.11% (inactive)
5 | COc1ccc(N2CCN(C(=O)CSc3ncnc4c3cnn4-c3ccc(OC)cc3)CC2)cc1 | -1.01% (inactive)
6 | Cc1ccccc1/C=C\c1nc(O)c([N+](=O)[O-])c(=O)[nH]1 | -5.68% (inactive)
7 | Cc1cc(C)n(-c2ccc(NC(=O)C3CCCCN3C(=O)c3cccs3)cc2)n1 (centres undefined) | 7.2% (inactive)
8 | Cc1cccc(N2CCN(Cc3nc(C4CC4)no3)CC2)n1 | -2.08% (inactive)
9 | O=C(N/N=C/c1coc2ccccc2c1=O)c1cc2ccccc2o1 | 13.8% (inactive)
10 | CCCCC(O)(CCCC)C(=O)NN(C(=O)CCl)c1ccccc1 | 4.18% (inactive)
11 | Cc1ccc(S(=O)(=O)N2CCN(C(=O)COC(=O)c3c(C)noc3C)CC2)c(C)c1 | -2.98% (inactive)
12 | Cc1ccc(C(=O)NNc2ncnc3ccccc23)cc1 | 37.5% (active)
13 | Cc1cccc(N2C(=O)c3ccc(C(=O)Nc4cccc(C(=O)O)c4)cc3C2=O)c1 | 10.2% (inactive)
14 | Nc1ncc(-c2cc3ccccc3oc2=O)s1 | 43.5% (active)
15 | CC(C)OC(=O)c1sc2nc3c(cc2c1N)C(=O)CCC3 | 19.5% (active)
16 | CCOC(=O)c1c(C)[nH]c(C)c1S(=O)(=O)N(C)CC(=O)Nc1ccccc1C | -6.33% (inactive)
17 | CCc1ccc(N2CC(C(=O)Nc3ccc(S(=O)(=O)Nc4nccs4)cc3)CC2=O)cc1 (centres undefined) | -3.18% (inactive)
18 | CC(=O)Oc1ccc(NC(=O)CCC2CCCCC2)c(C(=O)O)c1 | -3.07% (inactive)
19 | CCc1ccc(S(=O)(=O)N/N=C\c2ccc([N+](=O)[O-])o2)cc1 | 5.73% (inactive)
20 | Cc1ccc(S(=O)(=O)NC(=O)c2cccc(C)c2)cc1 | 13.6% (inactive)
21 | Cc1cc(C(=O)COC(=O)CNC(=O)c2ccc(F)cc2)c(C)n1Cc1ccco1 | 106% (active)
22 | O=C(Nc1ccccc1-c1ccccc1)c1cccs1 | 5.16% (inactive)
23 | O=C(NCc1ccccc1)C(c1ccccc1)N(C(=O)c1csnn1)c1ccc(F)cc1 (centres undefined) | -4.47% (inactive)
24 | CCOc1ccc(/C=N/Nc2nncc(-c3ccccc3)n2)cc1OC | 5.88% (inactive)
25 | NC(=O)c1cc(-c2cccnc2)nc2ccc(Br)cc12 | 0.502% (inactive)

Row | Compound | max response
26 | O=C(CCN1C(=O)C2C3CCC(C3)C2C1=O)Nc1ccc(Cl)cc1Cl (centres undefined) | 3.53% (inactive)
27 | O=C(CCC(=O)NNc1nc2ccccc2c2nc(-c3ccccc3)nn12)NCCCN1CCCC1=O | 10.3% (inactive)
28 | Cc1nnc(SCc2nc3ccccc3nc2C)s1 | -3.4% (inactive)
29 | C/C(=N\Nc1ccc(S(N)(=O)=O)cc1[N+](=O)[O-])c1cccs1 | -5.09% (inactive)
30 | O=C(c1cc(-c2cccs2)on1)N1CCCCC1 | 50.6% (active)
31 | C#CCOc1ccc(/C=C2/C(=O)ON=C2C)cc1OCC | 3.92% (inactive)
32 | COCCN1C(=O)C(=O)/C(=C(/O)c2ccc(S(=O)(=O)N3CCCCC3)cc2)C1c1ccc(OC)c(OC)c1 (centres undefined) | -1.21% (inactive)
33 | CCCCOC(=O)c1ccc(NC(c2ccc(C)cc2)P(=O)(OC)OC)cc1 (centres undefined) | -2.29% (inactive)
34 | Brc1ccc2nc(N3CCCC3)sc2c1 | 38.8% (active)
35 | CC(=O)Nc1cccc(NC(=O)c2ccc3c(c2)CCN3S(C)(=O)=O)c1 | 2.48% (inactive)
36 | O=C(Oc1ccc([N+](=O)[O-])cc1)c1ccc2ccccc2n1 | 33.2% (active)
37 | Cc1ccc(Cl)c(OCC(=O)N2CCc3ccccc3C2)c1 | 30% (active)
38 | Cc1cc2c(cc1S(=O)(=O)CCC(=O)NCc1ccccc1)OCC(=O)N2 | -1.02% (inactive)
39 | CN(C)CCNC(=O)c1[nH]nc2c1CCc1ccccc1-2 | 41.8% (active)
40 | CCN1C(=O)C(CC(=O)Nc2cc(C)ccc2C)SC1=Nc1ccc(S(N)(=O)=O)cc1 (centres undefined) | -7.73% (inactive)
41 | C[C@@H](NC(=O)OC(C)(C)C)c1nnc(S(=O)(=O)Cc2ccccc2)o1 | 15.5% (active)
42 | CCc1ccc(N2CC(C(=O)N3CCCCCC3)CC2=O)cc1 (centres undefined) | 15.1% (inactive)
43 | CC(=O)Nc1cccc(C(=O)OCN2C(=O)c3ccccc3C2=O)c1 | -2.39% (inactive)
44 | Cc1cc(C)c(C2C3=C(Nc4c2c(C)nn4-c2ccccn2)c2ccccc2C3=O)c(C)c1 (centres undefined) | -1.26% (inactive)
45 | COC(=O)[C@@H]1CC[C@H](C)[C@@H](c2ccc(C)cc2)N1C(=O)c1ccc(/C=N/O[C@H](C)c2cn([C@@H]3COC[C@H]3O)nn2)cc1 | -2.13% (inactive)
46 | CN(C)c1ccc(C2N(C)C(=O)c3ccccc3N2C)cc1 (centres undefined) | -2.11% (inactive)
47 | CC(C)c1ccc(/C=C2\NC(=O)NC2=O)cc1 | 18.8% (active)
48 | Nc1nc(NCCCN2CCOCC2)nc(Nc2ccccc2)c1[N+](=O)[O-] | -2.59% (inactive)
49 | CCOC(=O)Cc1csc(NC(=O)COc2ccc3c(C)cc(=O)oc3c2)n1 | 5.78% (inactive)
